# From the supplement of paper PMC3334620
# In all, about 33,000 sequences were measured (“E-score (-0.5 to 0.5)”: median about -0.016, highest 2% from about 0.3 on). The list comes from a sample in which the highest values are over-represented; it also holds similar and randomly drawn sequences.
# Molecular target: T1, Yer184c (UniProt P39961)
# T1 sequence: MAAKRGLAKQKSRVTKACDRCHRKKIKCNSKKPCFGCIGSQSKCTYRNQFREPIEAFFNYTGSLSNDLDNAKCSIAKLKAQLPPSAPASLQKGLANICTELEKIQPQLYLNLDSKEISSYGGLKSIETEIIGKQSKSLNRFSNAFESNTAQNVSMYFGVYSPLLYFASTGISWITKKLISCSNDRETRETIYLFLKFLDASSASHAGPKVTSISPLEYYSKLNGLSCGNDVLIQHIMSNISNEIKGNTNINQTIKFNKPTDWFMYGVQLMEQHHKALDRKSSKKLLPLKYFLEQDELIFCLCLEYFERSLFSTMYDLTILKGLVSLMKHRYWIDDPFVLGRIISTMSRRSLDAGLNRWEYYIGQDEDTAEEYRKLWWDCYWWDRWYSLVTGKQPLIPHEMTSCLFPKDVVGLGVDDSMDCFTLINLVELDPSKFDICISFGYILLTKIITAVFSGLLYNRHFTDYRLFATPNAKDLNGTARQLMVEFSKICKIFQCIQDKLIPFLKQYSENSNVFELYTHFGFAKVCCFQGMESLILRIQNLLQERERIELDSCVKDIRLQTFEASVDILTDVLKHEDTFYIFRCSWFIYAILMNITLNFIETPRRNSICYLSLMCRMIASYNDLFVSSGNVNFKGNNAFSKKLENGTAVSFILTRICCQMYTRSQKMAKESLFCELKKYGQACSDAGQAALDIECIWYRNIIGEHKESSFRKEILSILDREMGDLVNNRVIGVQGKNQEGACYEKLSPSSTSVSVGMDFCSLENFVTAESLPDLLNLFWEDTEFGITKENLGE
# Test: PBM E-score (8-mer binding enrichment) (E-score (-0.5 to 0.5)); higher = stronger / more preferred TF binding
# Conditions: protein concentration: 100 nM; construct: GST-full length
# Method in brief: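 Using PURExpress in vitro transcription/translation, GST-tagged yeast transcription factors were made in full-length or DNA-binding-domain form. These were applied at about 100-200 nM to double-stranded universal all-10-mer Agilent arrays, and bound protein was detected with fluorescent anti-GST. Scans were normalised with masliner before the Universal PBM Analysis Suite assigned E-scores to ungapped eight-base words pooled with their reverse complements.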
row,Sequence,PBM E-score
1,GTCTGGCA,-0.16
2,AACTCGGC,0.273
3,CGATACCG,-0.0503
4,ACGGTAAG,-0.00751
5,CGTCCGAA,0.239
6,ATCTTCGC,-0.0164
7,TCAGCAAA,0.158
8,CCAGTCGG,-0.0574
9,AACCCGAA,0.14
10,CGGGAATA,0.3
11,AGCCAGTC,-0.153
12,CCCGCGGG,0.3
13,GGGTCCGA,0.113
14,CTGCCGCA,-0.117
15,TGCAAGCA,-0.0504
16,CGCCGGAG,0.222
17,AACTGCTC,-0.0494
18,AGGCGGTA,-0.135
19,AACTAGTG,-0.0163
20,CGGTAAAG,0.314
21,AGCATATG,-0.242
22,ACATGCTG,-0.257
23,CGGCGGAA,0.298
24,ATCCGCGC,0.141
25,CCCCGAAC,-0.00623

row,Sequence,PBM E-score
1,ATTCGGAA,0.353
2,CAACCGCG,0.306
3,AGAACAAT,0.174
4,ATTTCTTA,0.216
5,AGAGAGTG,-0.158
6,TCGGCACA,0.307
7,ACTCGGCT,0.209
8,GTTTCCGA,0.286
9,ACCGAATA,0.173
10,CCCGACTC,-0.0899
11,AGTTCCCG,0.223
12,AGGAATTG,-0.0124
13,CTCCGAAA,0.266
14,CGGTTAAG,0.269
15,AACGAACT,0.0561
16,CTCGGAAC,0.358
17,GACGGATA,0.125
18,CTGCCTCC,-0.339
19,ATAGCCGA,0.299
20,CGGGAAAC,0.286
21,ATCCGATG,0.327
22,TGGTTGAA,-0.0916
23,GTGGCCAA,-0.156
24,AGAAAGCG,-0.0479
25,AGGAATTA,0.0841

row,Sequence,PBM E-score
1,CGGACAAA,0.353
2,ATTCCCGA,0.162
3,AGCTCCAG,-0.151
4,GCGGATCC,0.161
5,TCCGGAAA,0.449
6,ATCTTTTC,0.0824
7,AGTGCACT,0.067
8,GGGCAGGA,-0.269
9,ATATGGAT,-0.0237
10,GACCGAAA,0.265
11,GCCCGGAA,0.359
12,CAGGCCGG,0.108
13,CAAACAGC,-0.0581
14,CTCCGGTA,0.218
15,ATCTCCGA,0.36
16,GGCGGATA,0.0758
17,ATTCCGTG,0.313
18,ACGGTTGC,-0.129
19,CTTCGGAC,0.325
20,CTGCCGGC,0.369
21,CCGAACGA,0.245
22,CGGATATC,0.285
23,GGGCCTTA,-0.209
24,CCTCCGAA,0.0955
25,CTCTAAGC,0.0215

row,Sequence,PBM E-score
1,ACGGGATC,0.0948
2,CCTTCAGC,-0.152
3,CCGGCGCC,0.354
4,ATTCCGCC,0.16
5,GCCGGCGA,0.311
6,GAACCGGA,0.349
7,GCAGGATA,-0.168
8,CGGAAAAA,0.394
9,ATGAACAA,0.154
10,CTTTAATA,0.245
11,AATAGTGT,0.267
12,GTACGAGA,-0.1
13,ATGGCCTC,-0.106
14,CCGGCCAC,0.24
15,ACGGGTTC,0.0138
16,GCCCGTGA,-0.132
17,TCCAGGCA,-0.15
18,AATTGTCG,0.035
19,AGGCATAT,0.0107
20,CTTCCGAA,0.39
21,CATCGGCA,0.211
22,TGCGGAAA,0.184
23,CAGATCGA,-0.0498
24,CCAACCAC,-0.0234
25,AGCCACTA,-0.112

row,Sequence,PBM E-score
1,ACAGCCGA,0.0776
2,CTCGCGAC,-0.064
3,AGTAATAG,-0.00505
4,AGGTCGAA,-0.0466
5,TGTTTAAA,0.0737
6,CCGAACCC,0.0527
7,CCCGGACG,-0.0945
8,GTATAAAA,0.325
9,AACATCGA,0.0284
10,ATTTGTGA,0.0908
11,ATAGCCGG,0.388
12,GGACTGCC,-0.102
13,ATAATATG,0.132
14,CAACAGCG,-0.182
15,CTTTATTC,0.0145
16,GGTGCAGA,-0.206
17,AAATACCT,-0.105
18,AGACCGGC,0.128
19,GGCCTCCA,-0.0306
20,AGCACCAT,-0.291
21,CTGGCTCA,-0.00502
22,CGGCTAGA,0.306
23,GCCGGCCC,0.343
24,CGCCGAAG,0.328
25,ACCCCGGC,0.0581

row,Sequence,PBM E-score
1,GTTTGCCA,-0.0315
2,GAATCGGC,0.254
3,GAGCCGCA,0.0573
4,ATGCCAAT,-0.0596
5,AGTAACTA,0.173
6,GGACCTGA,-0.0219
7,TGTTAACA,0.111
8,ATCCGCAT,0.111
9,GAGCAACA,0.128
10,AGGAAATC,0.0763
11,AATTAAAA,0.202
12,ACTCTCGG,0.344
13,AGTAACCG,0.117
14,CAGGTATA,-0.163
15,CGGAAATA,0.424
16,CACATCCG,0.282
17,CGGGGGGA,-0.373
18,CTCGGCAC,0.31
19,CAGCCGGA,0.392
20,AACACCGC,-0.13
21,ATGCTCTG,-0.178
22,ACCGAGCA,0.225
23,AAACGGAC,-0.00077
24,GCTACCGA,0.0575
25,AGCGCCGC,0.0842

row,Sequence,PBM E-score
1,ATTTCTCC,0.122
2,TTCAAGAA,0.312
3,ACGCCAAT,-0.0124
4,GTTCGGGA,0.226
5,CGCGGCGC,0.259
6,CGGCGCCG,0.443
7,GTTCGGTA,0.29
8,CAAATCGC,-0.0704
9,GTCCCGGA,0.318
10,ACGCGGCA,0.096
11,ACGCTTTA,-0.0723
12,AAATTCCG,0.384
13,AAATTCCA,0.216
14,ACTAAGAT,0.154
15,ATTTCGCA,0.24
16,CTATATAC,0.247
17,ATTTCCCC,-0.166
18,TTAGCTAA,0.0769
19,GTCAATAA,0.158
20,ATATCGGA,0.277
21,CGGTAAAA,0.305
22,TCGCTCAA,0.047
